Results filed as inconclusive are left out. Active and inactive are the calls of the source. The calls were made as follows: active = hit-call score of the fitted dose curve at least 0.9, where 1 is the maximum; inconclusive = response in the unintended direction; inactive = score below 0.9.
Biological target: Estrogen receptor (Homo sapiens) (UniProt P03372)
Assay: OT_ER_ERaERa_0480: Odyssey Thera (OT) 8-hour HEK293T Protein-Complementation Assay for Estrogen Receptor-alpha/-alpha Homodimer (AID 2283351);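 also: rise in fluorescence from reassembled reporter fragments on ERα LBD homodimer in nucleus or whole cell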
Summary of the method: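 The readout is complementation of fragments fused to the human ER alpha ligand-binding domain (aa 310-547), stably expressed in HEK293T cells. After 8 h of exposure, the increase in nuclear/cytoplasmic fluorescence was measured by laser scanning cytometry and fitted relative to DMSO.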

Sequence of Estrogen receptor (Homo sapiens) (P03372 whole entry, looked up, the tested form may be a part): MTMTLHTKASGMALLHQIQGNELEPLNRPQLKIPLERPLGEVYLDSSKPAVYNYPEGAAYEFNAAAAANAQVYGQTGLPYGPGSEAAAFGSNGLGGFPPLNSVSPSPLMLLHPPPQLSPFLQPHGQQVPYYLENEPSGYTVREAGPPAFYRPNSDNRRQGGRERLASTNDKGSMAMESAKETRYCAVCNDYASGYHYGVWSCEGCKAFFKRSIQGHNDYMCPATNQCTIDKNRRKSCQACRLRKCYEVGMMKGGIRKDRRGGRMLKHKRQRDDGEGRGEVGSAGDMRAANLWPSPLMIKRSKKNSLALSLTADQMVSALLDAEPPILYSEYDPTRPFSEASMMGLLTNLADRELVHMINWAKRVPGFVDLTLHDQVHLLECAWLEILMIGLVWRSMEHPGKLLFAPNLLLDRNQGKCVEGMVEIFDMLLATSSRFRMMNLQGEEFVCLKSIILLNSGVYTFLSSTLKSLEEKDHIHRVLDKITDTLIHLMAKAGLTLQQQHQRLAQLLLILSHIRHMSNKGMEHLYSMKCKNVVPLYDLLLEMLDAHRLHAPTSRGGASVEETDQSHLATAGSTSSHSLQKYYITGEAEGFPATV

| Structure (SMILES) | outcome | AC50 |
| --- | --- | --- |
| CCC(=O)OC(C)(C)C1CC=C(C)CC1 (configuration not stated) | inactive |  |
| Cc1cccc(O)c1 | inactive |  |
| O=C1OC2(c3ccc(O)cc3Oc3cc(O)ccc32)c2ccccc21 | inactive |  |
| CC(C)(CO)CO | inactive |  |
| CC(=O)CC(=O)N(C)C | inactive |  |
| CCCCCCOc1ccc(O)cc1 |  | 18.3 µM (active) |
| CC(O)CN (configuration not stated) | inactive |  |
| CCC(C)(C)C1CCC(=O)CC1 | inactive |  |
| CC(C)CCCC(C)(C)O | inactive |  |
| CCCCCCCCCOS(=O)(=O)O | inactive |  |
| COc1ccccc1O | inactive |  |
| CCCc1ccc(O)cc1 |  | 63.7 µM (active) |
| CC(=O)OC(C)(C)C1CC=C(C)CC1 (configuration not stated) | inactive |  |

Biological target: Androgen Receptor/SRC-1 Co-activator, AR (gene 367) (UniProt P10275)
Sequence (P10275 whole entry, looked up): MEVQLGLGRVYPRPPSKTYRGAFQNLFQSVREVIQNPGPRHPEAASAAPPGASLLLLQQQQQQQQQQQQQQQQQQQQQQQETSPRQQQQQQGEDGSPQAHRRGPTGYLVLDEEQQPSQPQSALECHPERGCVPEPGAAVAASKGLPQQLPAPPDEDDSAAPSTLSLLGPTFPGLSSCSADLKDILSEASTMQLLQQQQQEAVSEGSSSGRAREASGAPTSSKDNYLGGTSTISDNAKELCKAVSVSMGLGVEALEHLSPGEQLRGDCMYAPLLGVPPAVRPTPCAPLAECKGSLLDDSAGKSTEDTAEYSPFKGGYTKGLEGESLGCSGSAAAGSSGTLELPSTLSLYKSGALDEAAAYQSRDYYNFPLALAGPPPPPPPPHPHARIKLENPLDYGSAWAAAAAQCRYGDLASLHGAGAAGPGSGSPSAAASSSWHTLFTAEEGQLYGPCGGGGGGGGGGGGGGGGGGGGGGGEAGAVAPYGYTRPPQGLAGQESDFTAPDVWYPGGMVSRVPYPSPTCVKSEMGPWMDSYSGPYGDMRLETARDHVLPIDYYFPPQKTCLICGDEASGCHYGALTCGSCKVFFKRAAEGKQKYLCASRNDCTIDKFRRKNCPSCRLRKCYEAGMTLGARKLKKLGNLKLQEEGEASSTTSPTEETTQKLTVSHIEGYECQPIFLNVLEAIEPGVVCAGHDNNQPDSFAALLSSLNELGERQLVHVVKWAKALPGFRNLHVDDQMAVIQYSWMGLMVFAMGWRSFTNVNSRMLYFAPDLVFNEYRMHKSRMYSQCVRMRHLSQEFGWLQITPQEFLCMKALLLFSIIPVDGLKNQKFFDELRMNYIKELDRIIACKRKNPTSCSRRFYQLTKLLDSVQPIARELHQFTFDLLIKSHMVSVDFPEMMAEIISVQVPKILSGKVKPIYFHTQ
Assay: OT_AR_ARSRC1_0960: Odyssey Thera (OT) 16-hour HEK293T Protein-Complementation Assay for Androgen Receptor/SRC-1 Co-activator (AID 2283353);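 also: actives raise the signal above DMSO so potency reflects increased AR and SRC-1 complex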
Summary of the method: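 HEK293T cells stably expressing AR and SRC-1 fused to Venus YFP fragments, imaged 16 h after dosing. Nuclear/cytoplasmic fluorescence ratio at 488 nm from at least 400 cells per image; gain of signal relative to DMSO.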

| Structure (SMILES) | outcome | AC50 |
| --- | --- | --- |
| CC(C)(CO)CO | inactive |  |
| CCCCCCOc1ccc(O)cc1 |  | 75.1 µM (active) |
| CC(C)(C)c1cccc(O)c1 | inactive |  |
| CCC(C)(C)C1CCC(=O)CC1 | inactive |  |
